Assay results reported in PubChem BioAssay (NCATS).
Values joined by “and” are separate entries in the source; they are usually repeats but may differ in a detail not shown here. Equal entries are not always repeated. Records with an inconclusive call do not appear. A call without a number means that no potency is given here. The source holds several records for some structures; these can differ, active in one and inactive in another. Active and inactive are the calls of the source. The call rests on the fitted dose curve; in most records, active means well fitted curve in the direction sought with a large enough effect; inconclusive means small, poorly fitted or top-dose-only effect, or another doubt; inactive means no such curve, though single readings can be large; an effect the other way counts as inactive or inconclusive.

What was measured:
[1] = molecular target: Metallo-beta-lactamase type 2 (Klebsiella pneumoniae) (UniProt C7C422); test: qHTS to identify inhibitors of the New Delhi Metallo-beta-lactamase (NDM): assay validation screen against the NCATS LOPAC Collection (AID 1794843); further: series mostly up to about 38 µM
In short: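 Absorbance at 485 nm from nitrocefin turnover (50 uM solution added), read at plateau, gives the read-out. Compounds in DMSO were incubated first with 2 nM final NDM-1 in pH 7.0 HEPES buffer containing 1 uM ZnSO4 and 0.01% Tween20.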

[2] = molecular target: Phospholipid hydroperoxide glutathione peroxidase GPX4 (Homo sapiens) (UniProt P36969); test: Primary qHTS Assay for Inhibitors of Recombinant Selenoprotein Glutathione Peroxidase 4 (GPX4) (AID 1845192); further: nearly all actives have a fitted effect of over 65% in size; further: potency means the concentration at half of the fitted maximal effect
In short: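 GR-coupled assay: recombinant GPX4 preincubated 30 min with compound at room temperature; final 200 nM GPX4, 1 mM GSH, 0.5 mM cumene hydroperoxide, 0.5 mM NADPH, 100 nM GR, 0.01% BSA, pH 7.5 Tris. NADPH fluorescence (340/450 nm) read at 0 and 15 min.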

[3] = Quantitative High-Throughput drug screen in 47 multiple myeloma cell lines against the NCATS MIPE library collection: FR4_PLB cell viability assay (AID 1918924; further: nearly all actives have a fitted effect of over 35% in size; further: potency means the concentration at half of the fitted maximal effect)
In short: (§1)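 Myeloma cell lines, 500 cells per well, exposed to MIPE 4.0 library compounds for 48 h at 37C, 5% CO2. Viability from ATP by CellTiter-Glo luminescence; normalised to DMSO (100%) and media-only (0%) wells.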

[4] = Quantitative High-Throughput drug screen in 47 multiple myeloma cell lines against the NCATS MIPE library collection: Delta47_JCRB cell viability assay (AID 1918925; further: nearly all actives have a fitted effect of over 45% in size; further: potency means the concentration at half of the fitted maximal effect)
In short: (§2)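 Inhibition of cell viability is measured here. Each line was plated at 500 cells per well, treated with MIPE 4.0 drugs, kept 48 hours at 37C, then assayed for ATP content by CellTiter-Glo luminescence.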

[5] = Quantitative High-Throughput drug screen in 47 multiple myeloma cell lines against the NCATS MIPE library collection: EJM_DSMZ cell viability assay (AID 1918926; further: nearly all actives have a fitted effect of over 30% in size; further: potency means the concentration at half of the fitted maximal effect)
In short: as §2

[6] = Quantitative High-Throughput drug screen in 47 multiple myeloma cell lines against the NCATS MIPE library collection: AMO1_DSMZ cell viability assay (AID 1918927; further: nearly all actives have a fitted effect of over 30% in size; further: potency means the concentration at half of the fitted maximal effect)
In short: as §2

[7] = Quantitative High-Throughput drug screen in 47 multiple myeloma cell lines against the NCATS MIPE library collection: ARP1_JJKsccF8 cell viability assay (AID 1918928; further: nearly all actives have a fitted effect of over 40% in size; further: potency means the concentration at half of the fitted maximal effect)
In short: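 ATP readout (CellTiter-Glo), 48 h drug incubation, 37 °C/5% CO2, 500 cells per well; normalisation to DMSO (100%) and media-only (0%) controls.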

[8] = Quantitative High-Throughput drug screen in 47 multiple myeloma cell lines against the NCATS MIPE library collection: ARD_JJKsccE7 cell viability assay (AID 1918929; further: potency means the concentration at half of the fitted maximal effect)
In short: as §2

[9] = Quantitative High-Throughput drug screen in 47 multiple myeloma cell lines against the NCATS MIPE library collection: Karpas620_DSMZ cell viability assay (AID 1918959); further: nearly all actives have a fitted effect of over 30% in size; further: potency means the concentration at half of the fitted maximal effect
In short: as §1

[10] = molecular target: Glutathione peroxidase 1 (Homo sapiens) (UniProt P07203); test: Primary qHTS Assay for Inhibitors of Recombinant Selenoprotein Glutathione Peroxidase 1 (GPX1) (AID 1845191); further: nearly all actives have a fitted effect of over 65% in size
In short: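 GR-coupled assay: compounds preincubated 30 min at room temperature with GPX1, then reaction started with CHP; final 10 nM GPX1, 1 mM GSH, 0.5 mM CHP, 0.5 mM NADPH, 100 nM GR, 0.01% BSA, pH 7.5 Tris buffer. NADPH fluorescence (340/450 nm) read at 0 and 15 min.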

[11] = molecular target: Luciferin 4-monooxygenase (Photinus pyralis) (UniProt P08659); test: Primary firefly luciferase (FLuc) qHTS assay for identification of artifact compounds. (AID 1845220); further: nearly all actives have a fitted effect of over 60% in size
In short: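 Enzymatic FLuc inhibition assay: compounds pre-exposed to luciferin/ATP (10 uM each) for 15 min, then purified P. pyralis enzyme at 10 nM added. Read-out: luminescence at 5 min.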

[12] = tested on: Nanoluciferase (engineered Oplophorus gracilirostris luciferase); test: Primary Nanoluciferase (NLuc) qHTS assay for identification of artifact compounds. (AID 1845222);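 further: NLuc secreted into diluted conditioned medium of S16 cells; series mostly up to about 54 µM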
In short: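 S16 cell supernatant NLuc, 1:55; cpds qHTS; 15 min RT dark; Nano-Glo substrate 1:100, 5 min; luminescence; Hill fit of % inhibition.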

[13] = Primary redox qHTS assay for identification of artifact compounds. (AID 1845223)
In short: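 Amplex Red (25 uM) and HRP (250 mU/mL) in HBSS, with compounds for 15 min, then 250 uM DTT for 30 min, room temperature, dark. Fluorescence 525/598 nm read; normalized to DMSO and 10 uM DA3003; Hill fit.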

Chain of Glutathione peroxidase 1 (Homo sapiens) (P07203 whole entry, looked up): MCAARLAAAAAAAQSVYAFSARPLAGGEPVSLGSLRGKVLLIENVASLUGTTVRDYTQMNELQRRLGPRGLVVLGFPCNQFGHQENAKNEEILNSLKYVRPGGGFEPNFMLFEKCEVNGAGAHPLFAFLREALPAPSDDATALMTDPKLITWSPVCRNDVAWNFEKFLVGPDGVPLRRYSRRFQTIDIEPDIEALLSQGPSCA
Chain of Phospholipid hydroperoxide glutathione peroxidase GPX4 (Homo sapiens) (P36969 whole entry, looked up): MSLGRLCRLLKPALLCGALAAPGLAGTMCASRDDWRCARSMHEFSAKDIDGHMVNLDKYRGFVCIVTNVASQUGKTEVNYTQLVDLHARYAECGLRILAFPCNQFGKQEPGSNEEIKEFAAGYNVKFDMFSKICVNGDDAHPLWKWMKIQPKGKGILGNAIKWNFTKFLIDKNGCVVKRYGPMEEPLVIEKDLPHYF
Chain of Metallo-beta-lactamase type 2 (Klebsiella pneumoniae) (C7C422 whole entry, looked up): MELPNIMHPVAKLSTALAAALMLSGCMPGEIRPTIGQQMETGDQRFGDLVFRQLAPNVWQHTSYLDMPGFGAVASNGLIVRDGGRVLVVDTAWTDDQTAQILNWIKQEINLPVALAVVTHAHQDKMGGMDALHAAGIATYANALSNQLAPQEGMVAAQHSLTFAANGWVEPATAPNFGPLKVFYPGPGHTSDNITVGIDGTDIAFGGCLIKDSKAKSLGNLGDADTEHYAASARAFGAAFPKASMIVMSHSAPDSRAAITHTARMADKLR

| Structure (SMILES) | outcome [1] | Potency [2] | Potency [3] | Potency [4] | Potency [5] | Potency [6] | Potency [7] | Potency [8] | Potency [9] | Potency [10] | Potency [11] | outcome [12] | outcome [13] |
| --- | --- | --- | --- | --- | --- | --- | --- | --- | --- | --- | --- | --- | --- |
| O=C(O)c1cccnc1Nc1cccc(C(F)(F)F)c1 | inactive | inactive | inactive | inactive | inactive | inactive | inactive | inactive | inactive |  |  |  |  |
| Oc1ccc2ccccc2c1SSc1c(O)ccc2ccccc12 | inactive | inactive | 20.9 µM (active) |  |  | 20.9 µM (active) | 23.5 µM (active) | 16.6 µM (active) | 10.5 µM (active) | inactive |  |  |  |
| CC(=O)Nc1ccc(O)cc1 |  | inactive |  |  |  |  |  |  |  | inactive |  |  |  |
| O=c1cc(N2CCOCC2)oc2c(-c3ccccc3)cccc12 | inactive | inactive | 16.6 µM (active) |  |  | inactive | 18.7 µM (active) | inactive | inactive | inactive |  |  |  |
| O=C(CCc1ccc(O)cc1)c1c(O)cc(O)cc1O | inactive | inactive |  | 0.118 µM (active) |  | 0.59 µM (active) | 1.32 µM (active) | 0.372 µM (active) | 1.32 µM (active) |  |  |  |  |
| CNC[C@H](O)c1ccc(O)c(O)c1 | inactive | inactive | 9.59 µM (active) |  |  | inactive | 15.2 µM (active) | inactive | inactive | inactive |  |  |  |
| CCC(C)(Oc1ccc(C2(c3ccc(OC(C)(CC)C(=O)O)cc3)CCCCC2)cc1)C(=O)O (configuration not stated) |  | inactive | inactive | inactive | inactive | inactive |  | inactive | inactive | inactive | inactive | inactive |  |
| CN(c1nccc(=O)[nH]1)C1CCN(c2nc3ccccc3n2Cc2ccc(F)cc2)CC1 |  | inactive | inactive | 4.69 µM (active) |  | inactive | inactive | inactive | inactive | inactive | inactive | inactive |  |
| CN(C)C(=O)[C@H](O)[C@H](Cc1ccccc1)NC(=O)c1cc2cc(Cl)ccc2[nH]1 | inactive | inactive |  |  |  | 6.62 µM (active) | 16.6 µM (active) | 16.6 µM (active) |  |  | inactive | inactive | inactive |
| NCCCCNCCCN | inactive | inactive |  | 23.5 µM (active) | 23.5 µM (active) | inactive | 16.6 µM (active) | inactive | 18.7 µM (active) | inactive |  |  |  |
| COc1cc2c(cc1OC)C1CC(=O)C(CC(C)C)CN1CC2 (configuration not stated) | inactive | inactive | inactive |  | inactive |  |  | inactive | inactive |  |  |  |  |
| CCCS(=O)c1ccc2nc(NC(=O)OC)[nH]c2c1 (configuration not stated) |  | inactive | 11.8 µM (active) |  | inactive | inactive | 23.5 µM (active) |  | inactive | inactive | inactive | inactive | inactive |
| O=c1c(O)c(-c2cc(O)c(O)c(O)c2)oc2cc(O)cc(O)c12 | inactive | inactive |  | inactive | inactive | inactive |  | inactive | inactive | inactive |  |  |  |
| CC(C)c1ccc2c(c1)c(SC(C)(C)C)c(CC(C)(C)C(=O)O)n2Cc1ccc(Cl)cc1 | inactive | inactive |  | 26.4 µM (active) |  | inactive |  |  | inactive |  |  |  |  |
| COc1cc(Nc2c(C#N)cnc3cc(OCCCN4CCN(C)CC4)c(OC)cc23)c(Cl)cc1Cl |  | inactive | 23.5 µM (active) | 3.72 µM (active) | 23.5 µM (active) | 8.33 µM (active) | 18.7 µM (active) |  | 11.8 µM (active) | inactive | inactive | inactive | inactive |
| Cc1nccn1CC1CCc2c(c3ccccc3n2C)C1=O (configuration not stated) |  | inactive | inactive |  | inactive |  |  | inactive |  | inactive | inactive | inactive | inactive |
| CCOC(=O)C(C)Oc1cccc2c(=O)n(CC(=O)Nc3ccc4c(c3)OCCO4)ccc12 (configuration not stated) | inactive | inactive |  |  | inactive | 16.6 µM (active) |  | inactive | inactive | inactive |  |  |  |
| O=C(NOCC1CC1)c1ccc(F)c(F)c1Nc1ccc(I)cc1Cl |  | inactive | 23.5 µM (active) | 20.9 µM (active) |  | 6.62 µM (active) |  | 11.8 µM (active) | 0.372 µM (active) | inactive | inactive | inactive | inactive |
| CCC1=C(C)CN(C(=O)NCCc2ccc(S(=O)(=O)NC(=O)NC3CCC(C)CC3)cc2)C1=O (configuration not stated) |  | inactive | inactive |  | inactive | inactive | inactive | inactive | inactive | inactive | inactive | inactive | inactive |
| C[C@@H](N)C1CCC(C(=O)Nc2ccncc2)CC1 (some centres not stated) | inactive | inactive |  |  | inactive | inactive | inactive |  | inactive | inactive |  |  |  |
| C[Se]CCC(N)C(=O)O (configuration not stated) |  | inactive | inactive | inactive | inactive |  | inactive | inactive |  | inactive |  |  |  |
| C=C(c1ccc(C(=O)O)cc1)c1cc2c(cc1C)C(C)(C)CCC2(C)C |  | 6.31 µM (active) and inactive and 8.06 µM (active) |  |  | inactive |  | inactive |  | inactive | inactive | inactive | inactive | inactive |
| NC(=NCc1ccccc1)NC(=O)c1nc(Cl)c(N)nc1N | inactive |  | inactive |  | inactive |  | inactive |  |  | inactive |  |  |  |
